Data on 12 compounds can be found in PubChem BioAssay (EPA / NIEHS).

Experiment [1] is described as follows: CCTE_Harrill_HTTr_CellCount_MCF7: CCTE's Cell Proliferation Assessment for the High-Throughput Transcriptomics (HTTr) Platform, Harrill Lab (AID 2284012; active means hit-call score of the fitted dose curve at least 0.9, where 1 is the maximum;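 further: cells exposed to compound for six hours; intended direction is loss of nuclei count meaning fewer cells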). In a few lines:
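Cell count served as viability reporter: loss of Hoechst-stained nuclei, counted by high content imaging, marks decreased growth or survival. Exposure was 6 h in MCF-7 cells across eight concentrations, with DMSO as baseline.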

The nature of experiment [2]: CCTE_Shafer_MEA_acute_burst_number: CCTE's Neural Acute Assay for Single-Electrode Bursts, Shafer Lab (AID 2284013). In a few lines:
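Burst totals were derived with adaptive spike detection (8x rms threshold) on filtered signals from rat cortical cultures; change relative to pre-treatment baseline after 40-min compound exposure (0.03-40 uM) was fitted in the negative direction against DMSO.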

The nature of experiment [3]: CCTE_Shafer_MEA_acute_burst_duration_mean: CCTE's Neural Acute Assay for Mean Burst Duration, Shafer Lab (AID 2284014).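 Further: hits are decreases in mean burst duration relative to DMSO controls.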 In a few lines:
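Acute exposure of mature rat cortical networks (DIV 13 or 15) grown on microelectrode arrays to 0.03-40 uM compound. Mean burst duration compared with the 40-min pre-dose baseline over a 40-min post-dose recording at 37 C.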

Experiment [4] is described as follows: CCTE_Shafer_MEA_acute_per_burst_spike_number_mean: CCTE's Neural Acute Assay for Average Number of Spikes Per Burst, Shafer Lab (AID 2284015).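 Further: hits are decreases in mean spikes per burst versus baseline.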 In a few lines: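 Primary rat cortical neurons on 48-well MEA plates, treated on DIV 13 or 15 at 0.03-40 uM. Spontaneous activity recorded 40 min before and 40 min after compound at 37 C; percent change in mean spikes per single-electrode burst per well, fitted in the loss direction versus DMSO.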

Experiment [5] in a line: CCTE_Shafer_MEA_acute_interburst_interval_mean: CCTE's Neural Acute Assay for Mean Interburst Interval, Shafer Lab (AID 2284016).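 Further: percent change of mean interburst interval versus each well's own pre-dose baseline; curves fitted for decrease in interburst interval relative to DMSO.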 In a few lines: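 Primary rat cortical neurons on 16-electrode MEA wells were recorded 40 min at baseline on DIV 13 or 15, then 40 min after compound (0.03-40 uM), at 37 C. Value is percent change in mean interburst interval per well, DMSO as negative control.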

Experiment [6] in a line: CCTE_Shafer_MEA_acute_burst_percentage_mean: CCTE's Neural Acute Assay for Percentage of Spikes in a Burst, Shafer Lab (AID 2284017).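 On AC50: curve fitted for loss of signal so potency reflects decreased burst percentage.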 Summed up:
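Primary rat cortical neurons on 16-electrode MEA wells; 40 min baseline recorded at DIV 13 or 15, then 40 min after compound (0.03-40 uM) at 37 C. Well-mean fraction of spikes in single-electrode bursts; percent change from baseline, DMSO as negative control.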

Experiment [7] is described as follows: CCTE_Shafer_MEA_acute_burst_percentage_std: CCTE's Neural Acute Assay for Standard Deviation of Burst Percentage, Shafer Lab (AID 2284018).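 Further: fitted in the negative direction so actives lower burst percentage SD.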 In a few lines: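 Primary rat cortical neurons on 16-electrode MEA wells were recorded 40 min at baseline (DIV 13 or 15), then 40 min after compound (0.03-40 uM), at 37 C. Well value is SD across electrodes of spikes-in-bursts/total spikes; endpoint is percent change, DMSO-referenced.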

Experiment [8] can be described thus: CCTE_Shafer_MEA_acute_per_network_burst_spike_number_mean: CCTE's Neural Acute Assay for Average Number of Spikes in a Network Burst, Shafer Lab (AID 2284019).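 On AC50: curve fitted for loss of signal so actives reduce spikes per network burst.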 Summed up: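 Acute exposure of rat primary cortical networks (DIV 13/15) on MEAs; adaptive spike detection at 8x rms noise, 37 C. Percent change in spikes per network burst after 40 min with compound (0.03-40 uM), negative direction vs DMSO.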

Experiment [9] in a line: CCTE_Shafer_MEA_acute_per_network_burst_spike_number_std: CCTE's Neural Acute Assay for Standard Deviation of Number of Spikes in a Network Burst, Shafer Lab (AID 2284020).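 Further: fitted for decrease in spike-number SD versus DMSO so actives lower it.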 In a few lines: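 Acute MEA exposure, rat cortical neurons, 0.03-40 uM. Per-well % change versus own baseline; DMSO as negative control.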
Experiment [10] in a line: CCTE_Shafer_MEA_acute_per_network_burst_electrodes_number_mean: CCTE's Neural Acute Assay for Mean Number of Electrodes in a Network Burst, Shafer Lab (AID 2284021).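 Further: curves fitted for decreases only so hits reduce electrodes per burst.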 Summed up:
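Rat primary cortical neurons on 48-well MEAs, DIV 13 or 15, were treated at 0.03-40 uM. Spikes were detected at 8x rms noise and recorded at 37 C. The mean electrodes per network burst in a 40 min exposure recording was expressed as percent change from a 40 min baseline.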

Experiment [11] can be described thus: CCTE_Shafer_MEA_acute_network_burst_percentage: CCTE's Neural Acute Assay for Percentage of Network Bursts, Shafer Lab (AID 2284022).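 Further: curves fitted for loss so actives lower network burst percentage.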 Summed up:
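Rat primary cortical neuron networks on 48-well MEA plates, DIV 13 or 15, treated acutely with compound (0.03-40 uM, at least three wells). Percent of spikes within network bursts compared between 40-min recordings before and during exposure at 37 C, expressed as percent change.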

Experiment [12] is described as follows: CCTE_Shafer_MEA_acute_cross_correlation_area: CCTE's Neural Acute Assay for Area of Cross Correlation, Shafer Lab (AID 2284024).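 Further: curves fitted for loss of cross-correlation area so actives lower synchrony.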 In a few lines: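 Rat primary cortical neurons on 48-well MEA, DIV 13 or 15; compounds 0.03-40 uM. Baseline and post-exposure 40 min recordings at 37 C; percent change in area under pooled inter-electrode cross-correlation near zero lag, relative to DMSO.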

The nature of experiment [13]: CCTE_Shafer_MEA_acute_cross_correlation_HWHM: CCTE's Neural Acute Assay for Cross Correlation at Half Width at Half Maximum, Shafer Lab (AID 2284026).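 Further: percent change per well from pre-dose baseline in spike cross-correlogram half width; hits are a decrease in cross-correlogram half width relative to DMSO.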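 On outcome: spontaneous network firing of rat primary cortical neurons on multiwell microelectrode arrays.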 Summed up:
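Rat primary cortical neurons on 48-well MEA plates; 40-min baseline and 40-min post-exposure recordings at 37 C on DIV 13 or 15, compounds 0.03-40 uM. Spikes detected at 8x rms noise; percent change in cross-correlogram HWHM per well vs baseline.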

Experiment [14] deals with Estrogen receptor (Homo sapiens) (UniProt P03372). Briefly: CCTE_Deisenroth_AIME_96WELL_LUC_Active: CCTE's 96-well Estrogen Receptor Transactivation Assay with AIME metabolic competence (ERTA luciferase; metabolism positive), Deisenroth Lab (AID 2284023; active means hit-call score of the fitted dose curve at least 0.9, where 1 is the maximum). Summed up:
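Metabolism-positive mode: induced rat hepatic S9 in alginate microspheres conditions test solutions (0.002 - 200 uM, 10 points) for 2 hours. VM7Luc4E2 ER luciferase reporter cells then exposed 24 h; positive-direction fit against 17beta-estradiol, n=4 typical.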

For experiment [15] the target is unchanged. In words: CCTE_Deisenroth_AIME_96WELL_LUC_Inactive: CCTE's 96-well Estrogen Receptor Transactivation Assay without AIME metabolic competence (ERTA luciferase; metabolism negative), Deisenroth Lab (AID 2284025; active means hit-call score of the fitted dose curve at least 0.9, where 1 is the maximum). In a few lines:
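Metabolism-negative arm: chemicals (0.002–200 uM, 10 points) incubated 2 h with alginate-water microspheres, then medium moved onto VM7Luc4E2 cells for 24 h luciferase read-out. Positive direction vs 17beta-estradiol; n≥4 experiments.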

Experiment [16] can be described thus: CCTE_Deisenroth_AIME_96WELL_CTox_Active: Cytotoxicity Assessment (CTOX) in CCTE's 96-well Estrogen Receptor Transactivation Assay with AIME metabolic competence (metabolism positive), Deisenroth Lab (AID 2284028; active means hit-call score of the fitted dose curve at least 0.9, where 1 is the maximum). In a few lines: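 Cytotoxicity in VM7Luc4E2 breast cells after 24 h exposure to medium from a 2 h metabolic pre-incubation with induced rat hepatic S9 in alginate microspheres; fluorescent live-cell protease readout, 10-point series 0.002–200 uM, n=4.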

Experiment [17] can be described thus: CCTE_Deisenroth_AIME_96WELL_CTox_Inactive: Cytotoxicity Assessment (CTOX) in CCTE's 96-well Estrogen Receptor Transactivation Assay without AIME metabolic competence (metabolism negative), Deisenroth Lab (AID 2284029; active means hit-call score of the fitted dose curve at least 0.9, where 1 is the maximum). In a few lines: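 Metabolism-negative mode: alginate-water lids without rat S9, 2 h pre-incubation of 10-point series (0.002 - 200 uM). Conditioned medium on VM7Luc4E2 cells 24 h; loss of fluorescent live-cell protease signal marks cytotoxicity.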

The nature of experiment [18]: CCTE_Shafer_MEA_dev_firing_rate_mean: CCTE's Neural Network Formation Assay for Mean Firing Rate, Shafer Lab (AID 2284031).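 On AC50: curve fitted for loss of firing so AC50 reflects decreased mean firing rate.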 In a few lines:
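Steps: seed rat cortical cells (1.5 x 10^5/well) with laminin on PEI-coated MEA; dose day 0; record DIV 5/7/9/12, full media and compound exchange after DIV 5 and 9 recordings; compute well-mean firing rate AUC.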

A short description of experiment [19]: CCTE_Shafer_MEA_dev_per_burst_spike_percent: CCTE's Neural Network Formation Assay for Percent of Spikes in a Burst, Shafer Lab (AID 2284032).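 On AC50: fitted as a decrease in burst spike percentage below DMSO baseline.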 In a few lines:
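Value is trapezoidal AUC over recordings on days 5, 7, 9 and 12 of the well-mean fraction of spikes falling in single-electrode bursts; rat cortical cultures exposed continuously from plating, treatment renewed DIV 5 and 9, fitted downward against DMSO.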

Experiment [20] addresses Estrogen receptor (Homo sapiens) (UniProt P03372). In words: CCTE_Deisenroth_AIME_384WELL_LUC_Active: CCTE's 384-well Estrogen Receptor Transactivation Assay with AIME metabolic competence (ERTA luciferase; metabolism positive), Deisenroth Lab (AID 2284030; active means hit-call score of the fitted dose curve at least 0.9, where 1 is the maximum). Summed up:
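Chemicals (10-point, 0.002-200 uM) were first incubated 2 hours with alginate-immobilized induced male Sprague Dawley rat liver S9. The conditioned medium was then applied to VM7Luc4E2 cells for 24 hours, with ER luciferase induction read by luminescence relative to 17beta-estradiol.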

SMILES strings stand for the structures. “And” between values parts separate entries of the source, which are not always exact repeats. Identical values can stand only once. Results filed as inconclusive are left out. A structure can be active in one record and inactive in another. The source made the active and inactive calls. How the source made its calls, unless noted: active means hit-call score of the fitted dose curve at least 0.9, where 1 is the maximum; inactive means score below 0.9.

Estrogen receptor (Homo sapiens), sequence (P03372 whole entry, looked up): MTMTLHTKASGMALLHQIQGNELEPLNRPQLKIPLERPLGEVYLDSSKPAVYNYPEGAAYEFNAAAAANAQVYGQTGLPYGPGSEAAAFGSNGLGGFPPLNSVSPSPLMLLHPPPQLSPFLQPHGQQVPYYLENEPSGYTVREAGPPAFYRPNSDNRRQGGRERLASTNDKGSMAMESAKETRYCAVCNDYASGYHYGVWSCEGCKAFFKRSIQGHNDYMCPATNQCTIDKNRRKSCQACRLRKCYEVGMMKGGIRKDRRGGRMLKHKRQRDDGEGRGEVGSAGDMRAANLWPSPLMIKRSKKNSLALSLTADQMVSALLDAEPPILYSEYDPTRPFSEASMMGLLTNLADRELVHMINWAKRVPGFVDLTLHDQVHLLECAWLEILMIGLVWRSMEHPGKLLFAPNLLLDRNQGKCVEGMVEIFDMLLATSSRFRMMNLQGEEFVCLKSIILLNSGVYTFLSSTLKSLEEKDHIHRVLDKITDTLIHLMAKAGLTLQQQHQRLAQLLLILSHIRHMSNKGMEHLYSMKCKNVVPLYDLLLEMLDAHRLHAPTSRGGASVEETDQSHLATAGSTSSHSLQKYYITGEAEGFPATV

Consider `N#CC(CCc1ccc(Cl)cc1)(Cn1cncn1)c1ccccc1` (configuration not stated), for which the compound was classed as inactive in [1], in experiment [2], in experiment [3], in experiment [4], in experiment [5] and in experiment [6]. Also, the outcome in experiment [7], in experiment [8], in experiment [9], in [10], in experiment [11] and in [12] was inactive. For the same compound, in experiment [13], the outcome was inactive.
As for `CCOC(=O)C(Cl)Cc1cc(-n2nc(C)n(C(F)F)c2=O)c(F)cc1Cl` (configuration not stated), in [1], the outcome was inactive.
By AC50 is commonly meant the midpoint of the concentration-response curve, whichever way the signal moves. With `CCCCC(CC)COC(=O)c1ccccc1C(=O)OCC(CC)CCCC` (configuration not stated), the call in experiment [1], in experiment [14], in experiment [15], in [16], in [17] and in experiment [18] was inactive. For the same compound, the result in [19] was inactive. Also, the AC50 in [18] is 2.98 µM (active) and 3.04 µM (active); in experiment [19], 15 µM (active) and 9.27 µM (active).
For `CC1=C(C(=O)Nc2ccccc2)SCCO1`, the compound was classed as inactive in experiment [1] and in [20].
Regarding `CCCCOC(=O)c1ccccc1C(=O)OCCCC`, the call in experiment [14], in experiment [16] and in experiment [18] was inactive. Besides, the AC50 in [15] was 34.1 µM (active); in experiment [19], 75.3 µM (active).
As to `CON(C)C(=O)Nc1ccc(Cl)c(Cl)c1`, the call in experiment [2], in experiment [3], in experiment [4], in [5], in experiment [8] and in experiment [9] was inactive. Besides, the compound was called inactive in [10], in [11] and in experiment [12]. Besides, the AC50 in experiment [6] was 8.54 µM (active); in experiment [7], 0.649 µM (active); in experiment [13], 6.23 µM (active).
`CNC(=O)ON=CC(C)(C)SC`: the compound was called inactive in experiment [2], in [3], in experiment [4], in [5], in experiment [6] and in [7]. Besides, the outcome in [8], in experiment [9], in experiment [10], in [11], in experiment [12] and in [13] was inactive. The result in experiment [18] and in experiment [19] was inactive.
On to `CC(Oc1ccc(Cl)cc1Cl)C(=O)O` (configuration not stated), for which the compound was called inactive in [2], in experiment [3], in experiment [4], in experiment [5], in [6] and in experiment [7]. Further, the compound was classed as inactive in experiment [8], in experiment [9], in experiment [10], in [11], in experiment [12] and in [13]. The compound was called inactive in experiment [20].
In the case of `Oc1ccccc1-c1ccccc1`, the outcome in experiment [1] and in experiment [17] was inactive. The AC50 is 68.8 µM (active) in experiment [14], 58.3 µM (active) in experiment [15] and 57.9 µM (active) in experiment [20].
In the case of `C=CCC1=C(C)C(OC(=O)C2C(C=C(C)C)C2(C)C)CC1=O` (configuration not stated), the outcome in experiment [2], in experiment [3], in experiment [4], in experiment [5], in [7] and in experiment [8] was inactive. For the same compound, the result in experiment [9], in [10], in experiment [12], in [13], in [18] and in [19] was inactive. Besides, the AC50 in experiment [4] was 2.93 µM (active); in experiment [5], 3.88 µM (active); in experiment [6] it was 6.49 µM (active) and 2.93 µM (active); in experiment [9], 0.727 µM (active); in [11], 7.43 µM (active) and 1.34 µM (active); in experiment [13] it was 2.38 µM (active). Moreover, the AC50 in [19] is 14.8 µM (active).
In the case of `Fc1ccc(Oc2ccnc3cc(Cl)cc(Cl)c23)cc1`, the compound was called inactive in [2], in experiment [3], in experiment [4], in experiment [5], in [6] and in experiment [7]. Also, the result in [8], in experiment [9], in [10], in [11], in experiment [12] and in experiment [13] was inactive.
Consider `CCCC1COC(Cn2cncn2)(c2ccc(Cl)cc2Cl)O1` (configuration not stated), for which the result in [2], in experiment [3], in experiment [5], in experiment [7] and in experiment [12] was inactive. Also, the concentration at half-maximal activity (AC50) in [4] is 20 µM (active); in [6], 14.6 µM (active); in experiment [8], 9.03 µM (active); in experiment [9], 12.6 µM (active); in experiment [10], 15.2 µM (active); in [11], 20 µM (active). Further, the AC50 in experiment [13] is 25.8 µM (active).
